Reference: PubChem BioAssay (NCATS)
Records with an inconclusive call do not appear. Where a call stands in place of a potency, no number is given. The source made the active and inactive calls. Unless noted, calls follow the shape of the dose curve; as a rule, active = well fitted curve in the direction sought with a large enough effect; inconclusive = small, poorly fitted or top-dose-only effect, or another doubt; inactive = no such curve, though single readings can be large; an effect the other way counts as inactive or inconclusive. Peptide text beside a SMILES is read from it.

Columns and labels:
[1] = target: Cytochrome P450 3A4 (Homo sapiens) (UniProt P08684); assay: qHTS Assay for Inhibitors and Substrates of Cytochrome P450 3A4 (AID 884); also: nearly all actives have a fitted effect of over 50% in size; also: potency is read from the fitted curve at half-maximal effect
Cytochrome P450 3A4 (Homo sapiens), sequence (P08684 whole entry, looked up): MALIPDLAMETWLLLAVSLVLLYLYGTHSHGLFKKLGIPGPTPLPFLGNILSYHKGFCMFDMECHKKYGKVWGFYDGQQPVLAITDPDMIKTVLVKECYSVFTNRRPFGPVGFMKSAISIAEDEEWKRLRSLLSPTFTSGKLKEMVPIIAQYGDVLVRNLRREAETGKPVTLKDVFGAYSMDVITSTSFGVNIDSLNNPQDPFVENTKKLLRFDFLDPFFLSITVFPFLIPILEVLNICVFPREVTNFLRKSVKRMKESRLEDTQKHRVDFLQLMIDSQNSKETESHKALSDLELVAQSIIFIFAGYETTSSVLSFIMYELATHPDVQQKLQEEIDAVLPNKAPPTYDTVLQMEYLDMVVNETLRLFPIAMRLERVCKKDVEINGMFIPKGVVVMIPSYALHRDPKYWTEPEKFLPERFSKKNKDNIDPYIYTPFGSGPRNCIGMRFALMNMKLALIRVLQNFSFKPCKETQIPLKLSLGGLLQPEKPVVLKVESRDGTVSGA
Method in brief: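 20 nM human CYP3A4 with 25 uM Luciferin-PPXE (at KM) in 200 mM KPO4, preincubated 10 min with compound; NADPH regeneration started a 60 min RT reaction. Luciferin detected by luminescence, normalized to 57 uM ketoconazole as full inhibition.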

[2] = Confirmation and Secondary Assay for Modulators of Hemoglobin Beta Chain Splicing at IVS2 654 locus (AID 910);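 also: HeLa cells stably carrying EGFP split by mutant beta-globin IVS2-654 intron; per-well total GFP intensity by laser scanning cytometry after 2-day treatment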
Method in brief: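 Readout: per-well total peak green fluorescence (488 nm ex, 500–520 nm em) from objects 5–250 µm, reflecting correct splicing of an EGFP-654 reporter. Compounds were applied for 2 days at 37 °C to overnight-plated HeLa EGFP-654 cells; controls were DMSO and 500 nM IVS2-654 PNA.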

[3] = Confirmation and Secondary Assay for Modulators of Hemoglobin Beta Chain Splicing at IVS2 705 locus (AID 930);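 also: HeLa cells stably expressing the EGFP-705 splicing reporter; GFP fluorescence per well restored by corrected splicing of the IVS2-705 intron in EGFP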
Method in brief: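 First, HeLa EGFP-705 cells are seeded at 500/well in Optimem with 2% FCS and left overnight. Next, compound or DMSO is added for 2 days. Finally wells are laser-scanned and total peak GFP intensity scored.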

[4] = S16 Schwann cell PMP22 intronic element firefly luciferase assay (AID 624032); also: nearly all actives have a fitted effect of over 30% in size; also: potency is read from the fitted curve at half-maximal effect
Method in brief: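 Luciferase reporter of PMP22 intronic-element expression in stably transfected S16 rat Schwann cells, read by ONE-Glo luminescence after 24 h compound exposure at 37 C. Activity scaled between DMSO (0%) and positive-control PTC124; concentration-effect curves quality-classified.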

[5] = S16 Schwann cell PMP22 intronic element beta-lactamase assay (AID 624044; calls by dose curve; also: nearly all actives have a fitted effect of over 15% in size; also: potency is read from the fitted curve at half-maximal effect)
Method in brief: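 Rat S16 Schwann cells with beta-Lac driven by a PMP22 intronic element, compound-treated 24 h at 37 °C. LiveBLAzer FRET B/G read: 460 nm normalized to potassium clavulanate vs DMSO; 535 nm FRET as viability; concentration-effect curves classified.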

[6] = tested on: CP203; assay: qHTS profiling for inhibitors of Plasmodium falciparum proliferation (AID 504749); also: nearly all actives have a fitted effect of over 60% in size; also: potency is read from the fitted curve at half-maximal effect; details: P. falciparum in erythrocytes, SYBR Green DNA, 72 h; series mostly up to 12.8 µM
Method in brief: (§1)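 Three-day growth assay of blood-stage parasites in erythrocytes (0.3% parasitemia, 2.5% hematocrit) at 37 C, 5% CO2, quantified by SYBR Green DNA staining after overnight detergent lysis.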

[7] = tested on: CP260; assay: as above; details: P. falciparum in erythrocytes, SYBR Green DNA, 72 h; series mostly up to 12.8 µM
Method in brief: as §1

[8] = tested on: CP265; assay: as above; details: P. falciparum in erythrocytes, SYBR Green DNA, 72 h; series mostly up to 12.8 µM
Method in brief: as §1

[9] = tested on: CP335; assay: as above; details: P. falciparum in erythrocytes, SYBR Green DNA, 72 h; series mostly up to 12.8 µM
Method in brief: as §1

[10] = tested on: W2; assay: as above; details: P. falciparum in erythrocytes, SYBR Green DNA, 72 h; series mostly up to 12.8 µM
Method in brief: as §1

[11] = S16 Schwann cell viability assay (CellTiter-Glo assay) (AID 624031);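 also: native untransfected S16 rat Schwann cells; nearly all actives have a fitted effect of over 70% in size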
Method in brief: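 Counter-screen for cytotoxicity: parental S16 rat Schwann cells lacking the PMP22 reporters, treated 24 h with compound, viability from cellular ATP by CellTiter-Glo luminescence, normalized to DMSO (0%) and no-cell wells.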

[12] = tested on: DFO2036; assay: qHTS profiling for inhibitors of Plasmodium falciparum proliferation (AID 504749); also: nearly all actives have a fitted effect of over 60% in size; also: potency is read from the fitted curve at half-maximal effect; details: P. falciparum in erythrocytes, SYBR Green DNA, 72 h; series mostly up to 12.8 µM
Method in brief: as §1

[13] = tested on: DIV14; assay: as above; details: P. falciparum in erythrocytes, SYBR Green DNA, 72 h; series mostly up to 12.8 µM
Method in brief: as §1

[14] = target: Cytochrome P450 3A4 (Homo sapiens) (UniProt P08684); assay: qHTS Assay for Activators of Cytochrome P450 3A4 (AID 885); also: nearly all actives have a fitted effect of over 65% in size
Method in brief: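 Steps: enzyme/substrate mix dispensed; compound added, 10 min RT; NADPH regeneration solution added, 60 min RT; luciferin detection buffer stops reaction; 20 min later luminescence measured.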

[15] = target: Cytochrome P450 2D6 (Homo sapiens) (UniProt P10635); assay: qHTS Assay for Inhibitors and Substrates of Cytochrome P450 2D6 (AID 891);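 also: luciferin methyl ether substrate demethylated by CYP2D6 with NADPH regeneration; nearly all actives have a fitted effect of over 60% in size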
Cytochrome P450 2D6 (Homo sapiens), sequence (P10635 whole entry, looked up): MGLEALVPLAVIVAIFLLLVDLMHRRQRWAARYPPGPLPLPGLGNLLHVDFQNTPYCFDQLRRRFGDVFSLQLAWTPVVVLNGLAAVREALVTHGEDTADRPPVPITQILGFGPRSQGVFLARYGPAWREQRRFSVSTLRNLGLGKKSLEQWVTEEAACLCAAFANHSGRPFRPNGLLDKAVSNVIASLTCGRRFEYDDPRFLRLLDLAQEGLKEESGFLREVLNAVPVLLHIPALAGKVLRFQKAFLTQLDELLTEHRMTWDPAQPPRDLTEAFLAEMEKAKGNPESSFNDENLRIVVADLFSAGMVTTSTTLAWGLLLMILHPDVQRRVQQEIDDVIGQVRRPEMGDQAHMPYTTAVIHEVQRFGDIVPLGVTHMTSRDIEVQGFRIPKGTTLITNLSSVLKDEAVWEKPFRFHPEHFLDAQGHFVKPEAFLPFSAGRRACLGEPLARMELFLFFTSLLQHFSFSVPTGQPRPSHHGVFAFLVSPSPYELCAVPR
Method in brief: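 Human CYP2D6 (5 nM) with 30 uM Luciferin-ME EGE (at Km) in 100 mM KPO4, compound preincubated 10 min, then NADPH regeneration system for 60 min at room temperature. Luciferin read by luminescence; normalized to 1.43 uM quinidine.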

| SMILES | Potency [1] | Potency [2] | Potency [3] | Potency [4] | Potency [5] | Potency [6] | Potency [7] | Potency [8] | Potency [9] | Potency [10] | outcome [11] | Potency [12] | Potency [13] | Potency [14] | Potency [15] |
| --- | --- | --- | --- | --- | --- | --- | --- | --- | --- | --- | --- | --- | --- | --- | --- |
| Nc1nc2ncc(CNc3ccc(C(=O)NC(CCC(=O)O)C(=O)O)cc3)nc2c(=O)[nH]1 (stereo not given) | inactive | inactive | inactive | inactive | inactive | inactive | inactive | inactive | inactive | inactive | – | – | – | – | – |
| CCCC(=O)O[C@]1(C(=O)CO)CCC2[C@@H]3CCC4=CC(=O)CC[C@]4(C)C3C(O)C[C@]21C (stereo not given in full) | inactive | inactive | inactive | inactive | – | inactive | inactive | inactive | inactive | inactive | inactive | inactive | inactive | – | – |
| COC(=O)C(Cc1ccccc1)NC(=O)C(N)CC(=O)O (stereo not drawn) (H-Asp-Phe-OMe; configuration not given here) | inactive | inactive | inactive | inactive | inactive | inactive | inactive | inactive | inactive | inactive | inactive | inactive | inactive | – | – |
| CNC1C(OC2C(O[C@@H]3C(O)C(O)[C@@H](N=C(N)N)C(O)C3N=C(N)N)OC(C)[C@@]2(O)CO)OC(CO)C(O)C1O (stereo not given in full) | – | inactive | inactive | inactive | – | – | inactive | inactive | inactive | inactive | inactive | inactive | inactive | – | – |
| OCC1OC([S-])[C@H](O)C(O)C1O.[Au+] (stereo not given in full) | inactive | inactive | inactive | inactive | inactive | inactive | inactive | inactive | inactive | – | – | inactive | inactive | – | – |
| C[C@]12C=CC(=O)C=C1CCC1C2C(O)C[C@]2(C)C1CC[C@]2(O)C(=O)CO (stereo not given in full) | – | inactive | inactive | inactive | inactive | inactive | inactive | inactive | inactive | inactive | inactive | inactive | inactive | inactive | – |
| Cc1cc(O)c(C=O)c2c1C(=O)Oc1c(COC(=O)/C=C/C(=O)O)c(O)c(C(=O)O)c(C)c1O2 | – | inactive | inactive | – | – | – | – | – | – | – | – | – | – | inactive | – |
| CCC(CCC(C)C1CCC2C3CC=C4CC(O)CC[C@@]4(C)C3CC[C@@]12C)C(C)C (stereo not given in full) | – | – | inactive | inactive | – | inactive | inactive | inactive | inactive | inactive | inactive | inactive | inactive | – | – |
| Cc1cc2ccc(=O)oc2cc1OC[C@@H](O)C(C)(C)O | – | – | – | – | – | – | – | – | – | – | – | – | – | – | inactive |
| Cc1cc(O)c(C=O)c2c1C(=O)Oc1c(C)c(O)c3c(c1O2)C(O)OC3=O (stereo not given) | – | inactive | inactive | – | – | – | – | – | – | – | – | – | – | inactive | – |
| COc1ccc(CC(N)C(=O)NC2C(CO)OC(n3cnc4c(N(C)C)ncnc43)C2O)cc1 (stereo not given) | – | inactive | inactive | 1280 nM (active) | 7070 nM (active) | 1510 nM (active) | 891 nM (active) | 891 nM (active) | 757 nM (active) | 338 nM (active) | – | 891 nM (active) | 953 nM (active) | – | – |
| CC(=O)N[C@H](CC(C)C)C(=O)O | – | inactive | inactive | inactive | inactive | inactive | – | inactive | inactive | inactive | – | inactive | inactive | – | – |
| CC1CCC(C(C)C)C(=O)C1 (stereo not given) | inactive | inactive | inactive | inactive | – | inactive | inactive | inactive | inactive | inactive | inactive | inactive | inactive | – | – |
| CCC(C)C(=O)OC1CCC=C2C=CC(C)C(CCC3CC(O)CC(=O)O3)[C@@H]21 (stereo not given in full) | 20000 nM (active) | inactive | inactive | inactive | – | inactive | inactive | inactive | inactive | inactive | – | inactive | inactive | inactive | – |
| N[C@H](CO)Cc1cnc[nH]1 | inactive | – | – | – | – | – | – | – | – | – | – | – | – | – | – |
| CC(=O)N[C@@H]1C(O)OC(CO)C(O)C1O (stereo not given in full) | inactive | inactive | inactive | inactive | inactive | inactive | inactive | inactive | inactive | inactive | inactive | – | – | – | – |
| C#C[C@]1(O)CCC2C3CCC4=CC(=O)CCC4C3CC[C@@]21C (stereo not given in full) | – | inactive | inactive | – | – | – | – | – | – | – | – | – | – | – | – |
